High-throughput results as filed in PubChem BioAssay.
Tau fibril FP = qHTS for Inhibitors of Tau Fibril Formation, Fluorescence Polarization. actives 0.39% (n = 280,000). K18 P301L tau heparin fibrillization, Alexa594 FP, 6 h. AID 1468, 2008. Microtubule-associated protein tau (Homo sapiens), P10636. Potency, µM (titrated, usually from 57.7 µM), for the others: top-dose activity, negative = inhibition, usual class: inhibitors; further: potency means the concentration at half of the fitted maximal effect; nearly all actives have a fitted effect of over 55% in size
Target sequence (P10636 561-689 P618L limits assumed): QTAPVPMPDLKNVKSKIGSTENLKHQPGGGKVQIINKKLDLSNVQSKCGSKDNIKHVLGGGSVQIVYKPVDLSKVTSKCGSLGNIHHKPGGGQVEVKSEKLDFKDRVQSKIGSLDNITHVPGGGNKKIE
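Recombinant K18 P301L […], labeled with Alexa 594 at 0.24 uM over 15 uM unlabeled; heparin inducer 20 uM final; 37 C, 6 hr; FP endpoint.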
Tau fluor cs = Counterscreen qHTS for Inhibitors of Tau Fibril Formation, Fluorescence Polarization | tau K18 P301L Alexa594 fluorescence, heparin fibrillization | Potency, µM (series often up to 57.7 µM), for inactives: top-dose activity change, negative = decrease | actives 0.93% (n = 280,000) | AID 1463, 2008; further: potency means the concentration at half of the fitted maximal effect; nearly all actives have a fitted effect of over 55% in size
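Human tau K18 P301L (15 uM unlabeled, 0.24 uM Alexa 594-labeled) in 100 mM sodium acetate pH 7 with 20 uM heparin, 6 hr at 37 C. ThT 30 uM added, 1 hr ambient; Alexa 594 FP and total fluorescence read at 555/632 nm.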
FBPA coupling cs = qHTS Assay for Inhibitors of Fructose-1,6-bisphosphate Aldolase from Giardia Lamblia: Coupling assay counterscreen. AID 2472, 2010. activity change, negative = inhibition, % at 58.2 µM, hits read low. coupling enzyme system counterscreen, AmpLite Red fluorescence. actives 0.67% (n = 290,000); in the data active means activity change below about -30%
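Coupling enzymes only (glyceraldehyde-3-phosphate) + compound, at 57.5 uM final, 10 min RT; add substrate/coupling/AmpLite Red mix, 20 min RT; fluorescence ex 525/em 598 nm. Actives flag coupling-system interference.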
JMJD2E inh = qHTS Assay for Inhibitors of Human Jumonji Domain Containing 2E (JMJD2E); actives 1.6% (n = 230,000); Potency, µM (doses to about 57.1 µM), without a hit: at the top dose activity change, negative = inhibition, most hits filed as inhibitors; JMJD2E catalytic domain, FDH-coupled NADH fluorescence (FDH is formaldehyde dehydrogenase); AID 2147, 2009; Lysine-specific demethylase 4E (Homo sapiens), B2RXH2; active means well fitted inhibition curve with a large enough effect, not every such curve was filed as active; inconclusive means small, poorly fitted or top-dose-only effect, or another doubt; inactive means no such curve, though single readings can be large or run the other way;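 further: potency means the concentration at half of the fitted maximal effect; 0% = wells with enzyme and -100% = buffer wells without enzyme; nearly all actives have a fitted effect of over 50% in size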
Target sequence (B2RXH2 1-337 limits assumed): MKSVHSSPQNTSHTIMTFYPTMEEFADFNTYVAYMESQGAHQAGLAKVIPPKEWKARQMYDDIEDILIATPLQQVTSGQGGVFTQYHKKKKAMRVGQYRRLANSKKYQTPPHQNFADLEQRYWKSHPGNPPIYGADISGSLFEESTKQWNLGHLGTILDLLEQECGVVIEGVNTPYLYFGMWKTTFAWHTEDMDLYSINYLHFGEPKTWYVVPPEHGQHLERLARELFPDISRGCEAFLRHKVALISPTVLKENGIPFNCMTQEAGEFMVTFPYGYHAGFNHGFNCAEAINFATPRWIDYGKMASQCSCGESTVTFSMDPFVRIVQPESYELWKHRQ
Tau ThT inhib = qHTS for Inhibitors of Tau Fibril Formation, Thioflavin T Binding. Potency, µM (doses to about 57.4 µM), for the others: at the highest dose activity, negative = inhibition, actives largely listed as inhibitors. actives 2.1% (n = 270,000). recombinant tau K18 P301L (four-repeat tau fragment), heparin-induced fibrillization, ThT fluorescence; further: potency means the concentration at half of the fitted maximal effect; nearly all actives have a fitted effect of over 55% in size
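Recombinant human tau K18 fragment […] carrying P301L, 15 uM unlabeled plus 0.24 uM Alexa 594-labeled, was fibrillized with 20 uM heparin in 100 mM sodium acetate pH 7 for 6 hr at 37 C; 30 uM ThT fluorescence read after 1 hr.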
The depositor's hits bear a star; ? = inconclusive; . = no result shown; [ ] = dose if it differs, or a comment. A selection: hits, their analogues and other compounds. The true share with any hit is near 3%. Unless noted, the call rests on the fitted dose curve; in most records, active means well fitted curve in the direction sought with a large enough effect; inconclusive means small, poorly fitted or top-dose-only effect, or another doubt; inactive means no such curve, though single readings can be large; an effect the other way counts as inactive or inconclusive. Unless noted, on the % scale 0 is the no-effect control and ±100 the full control effect.

SMILES | Tau fibril FP | Tau fluor cs | FBPA coupling cs | JMJD2E inh | Tau ThT inhib
O=c1cc(-c2ccc(Cl)cc2)oc(=O)[nH]1 | -1% | -2% | 1 | 7% | -6%
CN(C)c1ccc(-c2nccc(Nc3ccc(F)cc3)n2)cc1 | . | . | -8 | . | .
COc1ccc2c(CNC3CCCC3)c(C(=O)O)n(Cc3ccccc3C)c2c1 | 4% | -7% | . | . | -3%
O=c1c(N2CCCCC2)csc2ccc(F)cc12 | -3% | -5% | . | . | ?
CC1=C(C#N)C2(O)C(=O)c3ccccc3C2(O)N1 (stereo unspecified) | -7% | -1% | -1 | 8% | -16%
Cc1cc2c(cc1S(=O)(=O)CCC(=O)N1CCCCC1C)OCC(=O)N2 (stereo unspecified) | 1% | -7% | . | . | ?
O=C1/C(=N\S(=O)(=O)c2cccs2)C([n+]2ccccc2)=C([O-])c2ccccc21 | ? | ? | -51* | ? | ?
COc1ccc(CCNC(=O)CCCn2c(=O)c3ccccc3n(CC(=O)Nc3cccc(C)c3)c2=O)cc1OC | -3% | ? | . | . | -7%
CCCCC(=O)/C=C/n1c(=S)oc2ccccc21 | ? | -7% | 0 | 1% | 14µM*
COc1cccc2c1Oc1ncccc1N(C(=O)Nc1cccc(Cl)c1)C2 | -7% | ? | . | . | -15%
C#CCOc1c(Br)cc(C2C(C(=O)OC)=C(C)NC3=C2C(=O)c2ccccc23)cc1OCC (stereo unspecified) | ? | 3.5µM*[quencher] | . | . | 6.3µM*
CC(=O)c1ccc(NC2=C(N3CCOCC3)C(=O)c3ccccc3C2=O)cc1 | -9% | ? | -30* | -9% | ?
CCCCn1c(NC(C)=O)c(C#N)c2nc3ccccc3nc21 | -1% | -3% | -59* | -1% | -4%
Cc1nn(C)c(N)c1[N+](=O)[O-] | 6% | -6% | 5 | 5% | -4%
CCN1/C(=C/c2ccc3ccccc3[n+]2CCCS(=O)(=O)[O-])C=Cc2cc(C)ccc21 | . | . | 4 | . | .
COc1cccc(N/C=C/C(=O)c2ccc(OC)c(OC)c2)c1 | . | . | -1 | . | .
CN(C)c1ccc(C=C2C(=O)OC(C)(C)OC2=O)cc1 | 9% | 3% | 1 | -2% | -6%
Fc1ccc(-c2nc3cnccn3c2NC2CCCC2)cc1 | -6%[2.34 µM] | -8% | 5 | -7% | -7%
CCN(CC)c1ccc(N)cc1S(=O)(=O)Nc1ccc(OC)cc1 | 12% | -15% | -2 | -22% | -8%
O=C(NNC(=S)Nc1ccc(Br)cc1)c1ccc(N2CCOCC2)c([N+](=O)[O-])c1 | ? | ? | 2 | -5% | 13µM*
O=c1nc(/C=C/c2ccc(-c3ccc(F)cc3)o2)cc(C(F)(F)F)[nH]1 | -7% | -16% | 0 | -11% | 16µM*
CC(C)c1ccc(NC(=O)c2cc3c(=O)[nH]c4ccccc4c3n2C)cc1 | ? | -23% | . | . | 11%
Cc1cccc(OCCCC(=O)Nc2ccc(N(C)C)cc2)c1 | 16% | -23% | -3 | -3% | 13µM*
Nc1cc(=O)[nH]c(SCC(=O)NC2CCCc3ccccc32)n1 (stereo unspecified) | 0% | -15% | 2 | -2% | .
Cn1cccc1C1C(C#N)=C(N)OC2=C1C(=O)CCC2 (stereo unspecified) | -1% | -3% | -34* | ? | ?
SMILES | Tau fibril FP | Tau fluor cs | FBPA coupling cs | JMJD2E inh | Tau ThT inhib
COc1ccc(/C=N/OCC(=O)N=Nc2c(O)[nH]c3ccc(Br)cc23)cc1 | ? | ? | 1 | 5% | 5µM*
O=C1CC(SC(=Nc2ccccc2)Nc2ccccc2)C(=O)N1c1ccc(Cl)c(Cl)c1 (stereo unspecified) | 7.9µM* | ? | -8 | -10% | 11%
COc1ccc(N=C2SCC(c3ccc([N+](=O)[O-])cc3)=NN2CCO)cc1 | 14% | ? | 3 | -18% | 11µM*
CC(=O)c1ccc(N=Nc2ccc(N(C)C)cc2)cc1 | -7% | -26% | 1 | ? | 1µM*
CCOC(=O)c1c(-c2ccc(Cl)cc2)csc1NC(=O)CNCc1ccco1 | -1% | -13% | -6 | 25µM* | -10%
CC(C)OC(=O)c1c2c(n3ccccc13)C(=O)c1ccccc1C2=O | -1% | ? | -12 | -16% | 11µM*
